In paper PMC11006913:
Numbering of substitutions follows the chain as printed.

Columns and labels:
Test in all cases: PBM; 200 nM protein, PBS
Settings in all cases: dsDNA, one strand shown
[1] = target: PRRX1 (Homo sapiens, UniProt P54821 80-166, F113S)
[2] = target: PROP1 (Homo sapiens, UniProt O75360 56-141)
[3] = target: PROP1 (Homo sapiens, UniProt O75360 56-141, R99H)
[4] = target: PROP1 (Homo sapiens, UniProt O75360 56-141, F88S)
[5] = target: PRRX1 (Homo sapiens, UniProt P54821 80-166)
[6] = target: ALX3 (Homo sapiens, UniProt O95076 139-225, N203Q)
[7] = target: ALX3 (Homo sapiens, UniProt O95076 139-225)
[8] = target: VAX1 (Homo sapiens, UniProt Q5SQQ9 86-172)
[9] = target: ALX3 (Homo sapiens, UniProt O95076 139-225, L168Q)
[10] = target: ALX3 (Homo sapiens, UniProt O95076 139-225, L168V)
[11] = target: VAX1 (Homo sapiens, UniProt Q5SQQ9 86-172, T142I)
[12] = target: ALX3 (Homo sapiens, UniProt O95076 139-225, N203S)
[13] = target: VAX1 (Homo sapiens, UniProt Q5SQQ9 86-172, K157R)
[14] = target: HOXA2 (Homo sapiens, UniProt O43364 129-215, R185T)
[15] = target: MSX2 (Homo sapiens, UniProt P35548 130-214, R199I)
[16] = target: T1, NKX2-6 (Homo sapiens, UniProt A6NCS4 118-204)
T1 sequence: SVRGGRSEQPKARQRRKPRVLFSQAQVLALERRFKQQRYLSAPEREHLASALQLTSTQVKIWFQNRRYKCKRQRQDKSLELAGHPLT

[17] = target: MSX2 (Homo sapiens, UniProt P35548 130-214)
[18] = target: T2, NKX2-6 (Homo sapiens, UniProt A6NCS4 118-204, F151L)
T2 sequence: T1 sequence with F34L

[19] = target: MSX2 (Homo sapiens, UniProt P35548 130-214, F161Y)
[20] = target: HOXD13 (Homo sapiens, UniProt P35453 263-343, T313R)
[21] = target: HOXA2 (Homo sapiens, UniProt O43364 129-215, R185K)
[22] = target: HOXD13 (Homo sapiens, UniProt P35453 263-343)
[23] = target: HOXD13 (Homo sapiens, UniProt P35453 263-343, T313A)
[24] = target: HOXA2 (Homo sapiens, UniProt O43364 129-215, Y150S)
[25] = target: NKX3-2 (Homo sapiens, UniProt P78367 192-278, P234S)
[26] = target: HOXA2 (Homo sapiens, UniProt O43364 129-215)
[27] = target: NKX3-2 (Homo sapiens, UniProt P78367 192-278)
[28] = target: PITX2 (Homo sapiens, UniProt Q99697 72-157)

PRRX1 (Homo sapiens, UniProt P54821 80-166, F113S), sequence (P54821 80-166 F113S): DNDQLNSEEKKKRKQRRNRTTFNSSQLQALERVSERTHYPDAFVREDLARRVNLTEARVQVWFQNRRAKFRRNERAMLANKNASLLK
PROP1 (Homo sapiens, UniProt O75360 56-141, R99H), sequence (O75360 56-141 R99H): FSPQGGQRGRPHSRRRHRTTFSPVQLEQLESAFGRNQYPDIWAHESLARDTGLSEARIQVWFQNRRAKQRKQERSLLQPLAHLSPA
PROP1 (Homo sapiens, UniProt O75360 56-141, F88S), sequence (O75360 56-141 F88S): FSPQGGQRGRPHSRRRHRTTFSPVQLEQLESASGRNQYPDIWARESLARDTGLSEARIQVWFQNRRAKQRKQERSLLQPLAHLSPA
PRRX1 (Homo sapiens, UniProt P54821 80-166), sequence (P54821 80-166): as the sequence (P54821 80-166 F113S) above, with S34F counted along it
PROP1 (Homo sapiens, UniProt O75360 56-141), sequence (O75360 56-141): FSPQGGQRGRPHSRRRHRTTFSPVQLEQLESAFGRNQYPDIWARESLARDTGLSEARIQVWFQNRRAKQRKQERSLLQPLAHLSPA
MSX2 (Homo sapiens, UniProt P35548 130-214, R199I), sequence (P35548 130-214 R199I): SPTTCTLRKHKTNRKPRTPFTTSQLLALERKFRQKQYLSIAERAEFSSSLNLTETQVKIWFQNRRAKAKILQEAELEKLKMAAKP
HOXD13 (Homo sapiens, UniProt P35453 263-343, T313R), sequence (P35453 263-343 T313R): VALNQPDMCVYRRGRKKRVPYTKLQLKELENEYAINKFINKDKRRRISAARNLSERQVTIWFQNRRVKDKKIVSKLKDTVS
ALX3 (Homo sapiens, UniProt O95076 139-225), sequence (O95076 139-225): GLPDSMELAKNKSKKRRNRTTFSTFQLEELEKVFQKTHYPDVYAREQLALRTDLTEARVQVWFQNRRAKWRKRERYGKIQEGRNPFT
HOXA2 (Homo sapiens, UniProt O43364 129-215, R185T), sequence (O43364 129-215 R185T): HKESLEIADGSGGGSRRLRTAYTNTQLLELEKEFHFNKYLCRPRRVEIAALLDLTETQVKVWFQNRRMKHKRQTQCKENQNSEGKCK
HOXD13 (Homo sapiens, UniProt P35453 263-343), sequence (P35453 263-343): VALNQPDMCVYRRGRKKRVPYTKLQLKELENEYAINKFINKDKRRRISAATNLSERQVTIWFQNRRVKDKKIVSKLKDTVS
ALX3 (Homo sapiens, UniProt O95076 139-225, L168Q), sequence (O95076 139-225 L168Q): as the sequence (O95076 139-225) above, with L30Q counted along it
ALX3 (Homo sapiens, UniProt O95076 139-225, L168V), sequence (O95076 139-225 L168V): as the sequence (O95076 139-225) above, with L30V counted along it
MSX2 (Homo sapiens, UniProt P35548 130-214), sequence (P35548 130-214): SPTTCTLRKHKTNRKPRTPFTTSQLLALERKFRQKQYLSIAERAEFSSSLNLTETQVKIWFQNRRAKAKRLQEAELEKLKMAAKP
MSX2 (Homo sapiens, UniProt P35548 130-214, F161Y), sequence (P35548 130-214 F161Y): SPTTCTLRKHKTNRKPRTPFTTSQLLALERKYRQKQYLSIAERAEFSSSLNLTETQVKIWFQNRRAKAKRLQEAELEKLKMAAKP
HOXD13 (Homo sapiens, UniProt P35453 263-343, T313A), sequence (P35453 263-343 T313A): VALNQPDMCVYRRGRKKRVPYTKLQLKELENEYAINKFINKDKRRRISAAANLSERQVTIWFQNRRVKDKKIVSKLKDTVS
ALX3 (Homo sapiens, UniProt O95076 139-225, N203Q), sequence (O95076 139-225 N203Q): as the sequence (O95076 139-225) above, with N65Q counted along it
ALX3 (Homo sapiens, UniProt O95076 139-225, N203S), sequence (O95076 139-225 N203S): as the sequence (O95076 139-225) above, with N65S counted along it
HOXA2 (Homo sapiens, UniProt O43364 129-215, Y150S), sequence (O43364 129-215 Y150S): as the sequence (O43364 129-215 R185T) above, with Y22S, T57R counted along it
VAX1 (Homo sapiens, UniProt Q5SQQ9 86-172, K157R), sequence (Q5SQQ9 86-172 K157R): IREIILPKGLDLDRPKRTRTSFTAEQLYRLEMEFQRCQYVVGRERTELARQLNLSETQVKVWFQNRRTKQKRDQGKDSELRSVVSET
NKX3-2 (Homo sapiens, UniProt P78367 192-278, P234S), sequence (P78367 192-278 P234S): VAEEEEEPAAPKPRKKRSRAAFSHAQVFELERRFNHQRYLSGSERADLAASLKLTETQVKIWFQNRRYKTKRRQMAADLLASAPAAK
VAX1 (Homo sapiens, UniProt Q5SQQ9 86-172, T142I), sequence (Q5SQQ9 86-172 T142I): as the sequence (Q5SQQ9 86-172 K157R) above, with T57I, R72K counted along it
HOXA2 (Homo sapiens, UniProt O43364 129-215, R185K), sequence (O43364 129-215 R185K): as the sequence (O43364 129-215 R185T) above, with T57K counted along it
NKX3-2 (Homo sapiens, UniProt P78367 192-278), sequence (P78367 192-278): as the sequence (P78367 192-278 P234S) above, with S43P counted along it
VAX1 (Homo sapiens, UniProt Q5SQQ9 86-172), sequence (Q5SQQ9 86-172): as the sequence (Q5SQQ9 86-172 K157R) above, with R72K counted along it
HOXA2 (Homo sapiens, UniProt O43364 129-215), sequence (O43364 129-215): as the sequence (O43364 129-215 R185T) above, with T57R counted along it

## CTTAATCA
[1]
  binding signal: 10.9 upbm affinity estimate (log intensity, higher = more binding, comparable within an allelic series)
[2]
  binding signal: 10.5 upbm affinity estimate (log intensity, higher = more binding, comparable within an allelic series)
[3]
  binding signal: 9.83 upbm affinity estimate (log intensity, higher = more binding, comparable within an allelic series)
[4]
  binding signal: 7.41 upbm affinity estimate (log intensity, higher = more binding, comparable within an allelic series)
[5]
  binding signal: 13 upbm affinity estimate (log intensity, higher = more binding, comparable within an allelic series)

## ACTGTTAT
[1]
  binding signal: 10.2 upbm affinity estimate (log intensity, higher = more binding, comparable within an allelic series)
[2]
  binding signal: 8.21 upbm affinity estimate (log intensity, higher = more binding, comparable within an allelic series)
[3]
  binding signal: 7.73 upbm affinity estimate (log intensity, higher = more binding, comparable within an allelic series)
[4]
  binding signal: 7.48 upbm affinity estimate (log intensity, higher = more binding, comparable within an allelic series)
[5]
  binding signal: 11.4 upbm affinity estimate (log intensity, higher = more binding, comparable within an allelic series)

## AGCCGGGC
[1]
  binding signal: 8.99 upbm affinity estimate (log intensity, higher = more binding, comparable within an allelic series)
[6]
  binding signal: 7.69 upbm affinity estimate (log intensity, higher = more binding, comparable within an allelic series)
[7]
  binding signal: 7.71 upbm affinity estimate (log intensity, higher = more binding, comparable within an allelic series)
[8]
  binding signal: 7 upbm affinity estimate (log intensity, higher = more binding, comparable within an allelic series)
[9]
  binding signal: 7.68 upbm affinity estimate (log intensity, higher = more binding, comparable within an allelic series)
[10]
  binding signal: 7.64 upbm affinity estimate (log intensity, higher = more binding, comparable within an allelic series)
[11]
  binding signal: 7.24 upbm affinity estimate (log intensity, higher = more binding, comparable within an allelic series)
[12]
  binding signal: 7.72 upbm affinity estimate (log intensity, higher = more binding, comparable within an allelic series)
[5]
  binding signal: 9.33 upbm affinity estimate (log intensity, higher = more binding, comparable within an allelic series)
[13]
  binding signal: 6.91 upbm affinity estimate (log intensity, higher = more binding, comparable within an allelic series)

## ACTAATCA
[1]
  binding signal: 10.9 upbm affinity estimate (log intensity, higher = more binding, comparable within an allelic series)
[14]
  binding signal: 12.5 upbm affinity estimate (log intensity, higher = more binding, comparable within an allelic series)
[15]
  binding signal: 11.2 upbm affinity estimate (log intensity, higher = more binding, comparable within an allelic series)
[5]
  binding signal: 13.2 upbm affinity estimate (log intensity, higher = more binding, comparable within an allelic series)

## ACGCCCCG
[1]
  binding signal: 9.23 upbm affinity estimate (log intensity, higher = more binding, comparable within an allelic series)
[15]
  binding signal: 9.45 upbm affinity estimate (log intensity, higher = more binding, comparable within an allelic series)
[6]
  binding signal: 7.74 upbm affinity estimate (log intensity, higher = more binding, comparable within an allelic series)
[16]
  binding signal: 9.2 upbm affinity estimate (log intensity, higher = more binding, comparable within an allelic series)
[17]
  binding signal: 9.36 upbm affinity estimate (log intensity, higher = more binding, comparable within an allelic series)
[7]
  binding signal: 7.57 upbm affinity estimate (log intensity, higher = more binding, comparable within an allelic series)
[9]
  binding signal: 7.68 upbm affinity estimate (log intensity, higher = more binding, comparable within an allelic series)
[18]
  binding signal: 9.33 upbm affinity estimate (log intensity, higher = more binding, comparable within an allelic series)
[10]
  binding signal: 7.67 upbm affinity estimate (log intensity, higher = more binding, comparable within an allelic series)
[19]
  binding signal: 9.41 upbm affinity estimate (log intensity, higher = more binding, comparable within an allelic series)
[12]
  binding signal: 7.73 upbm affinity estimate (log intensity, higher = more binding, comparable within an allelic series)
[5]
  binding signal: 9.08 upbm affinity estimate (log intensity, higher = more binding, comparable within an allelic series)

## GCTCGGCC
[1]
  binding signal: 9.12 upbm affinity estimate (log intensity, higher = more binding, comparable within an allelic series)
[14]
  binding signal: 7.15 upbm affinity estimate (log intensity, higher = more binding, comparable within an allelic series)
[20]
  binding signal: 9.46 upbm affinity estimate (log intensity, higher = more binding, comparable within an allelic series)
[21]
  binding signal: 10.3 upbm affinity estimate (log intensity, higher = more binding, comparable within an allelic series)
[22]
  binding signal: 9.56 upbm affinity estimate (log intensity, higher = more binding, comparable within an allelic series)
[23]
  binding signal: 9.62 upbm affinity estimate (log intensity, higher = more binding, comparable within an allelic series)
[24]
  binding signal: 10.3 upbm affinity estimate (log intensity, higher = more binding, comparable within an allelic series)
[25]
  binding signal: 10.3 upbm affinity estimate (log intensity, higher = more binding, comparable within an allelic series)
[5]
  binding signal: 9.13 upbm affinity estimate (log intensity, higher = more binding, comparable within an allelic series)
[26]
  binding signal: 6.97 upbm affinity estimate (log intensity, higher = more binding, comparable within an allelic series)
[27]
  binding signal: 10.3 upbm affinity estimate (log intensity, higher = more binding, comparable within an allelic series)

## GGCCTACC
[1]
  binding signal: 9.31 upbm affinity estimate (log intensity, higher = more binding, comparable within an allelic series)
[20]
  binding signal: 9.55 upbm affinity estimate (log intensity, higher = more binding, comparable within an allelic series)
[22]
  binding signal: 9.49 upbm affinity estimate (log intensity, higher = more binding, comparable within an allelic series)
[23]
  binding signal: 9.59 upbm affinity estimate (log intensity, higher = more binding, comparable within an allelic series)
[5]
  binding signal: 9.37 upbm affinity estimate (log intensity, higher = more binding, comparable within an allelic series)

## GCCCGTCC
[1]
  binding signal: 9.26 upbm affinity estimate (log intensity, higher = more binding, comparable within an allelic series)
[2]
  binding signal: 6.49 upbm affinity estimate (log intensity, higher = more binding, comparable within an allelic series)
[3]
  binding signal: 6.5 upbm affinity estimate (log intensity, higher = more binding, comparable within an allelic series)
[4]
  binding signal: 6.38 upbm affinity estimate (log intensity, higher = more binding, comparable within an allelic series)
[5]
  binding signal: 8.92 upbm affinity estimate (log intensity, higher = more binding, comparable within an allelic series)

## CGGCACCG
[1]
  binding signal: 9.31 upbm affinity estimate (log intensity, higher = more binding, comparable within an allelic series)
[15]
  binding signal: 9.48 upbm affinity estimate (log intensity, higher = more binding, comparable within an allelic series)
[28]
  binding signal: 7.77 upbm affinity estimate (log intensity, higher = more binding, comparable within an allelic series)
[17]
  binding signal: 9.42 upbm affinity estimate (log intensity, higher = more binding, comparable within an allelic series)
[19]
  binding signal: 9.54 upbm affinity estimate (log intensity, higher = more binding, comparable within an allelic series)
[5]
  binding signal: 9.57 upbm affinity estimate (log intensity, higher = more binding, comparable within an allelic series)
